FPRL1 ligand: human FPRL1 ligand, with FPR counter-screen; FPRL1-expressing cells, fluorescent ligand binding inhibition, flow cytometry; actives 0.3% (n = 24,000); P25090; inhibition, % (test concentration not listed);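 further: 0% = buffer alone and 100% = receptor blocker peptide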
Target sequence (P25090 whole entry, looked up): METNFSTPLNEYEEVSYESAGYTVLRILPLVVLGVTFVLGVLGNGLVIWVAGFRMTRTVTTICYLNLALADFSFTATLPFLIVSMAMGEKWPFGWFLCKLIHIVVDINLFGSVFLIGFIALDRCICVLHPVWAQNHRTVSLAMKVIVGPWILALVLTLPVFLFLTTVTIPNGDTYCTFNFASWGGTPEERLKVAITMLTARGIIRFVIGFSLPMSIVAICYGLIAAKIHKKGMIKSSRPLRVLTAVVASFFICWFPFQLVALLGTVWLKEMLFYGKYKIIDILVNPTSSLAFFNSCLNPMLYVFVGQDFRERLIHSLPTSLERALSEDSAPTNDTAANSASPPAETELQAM
VLA-4 antagonist: inhibition of LDV-FITC ligand binding to human VLA-4 integrin; P13612; Jurkat cells, LDV-FITC binding with Mn2+, flow cytometry; 100% = Mn2+-driven binding gain fully reversed; inhibition, % at 10 µM (by protocol); actives 0.2% (n = 24,000); AID 529;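 active means inhibition above 50%; inconclusive means compound itself fluorescent, judged against control cell fluorescence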;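 further: 0% = Mn2+ stimulated cells lacking compound and 100% = ligand binding without Mn2+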
Prostate diff: promotes differentiation of LNCaP prostate cells. flow cytometry side scatter, 4 d. side scatter shift, % at 10 µM. actives 0.56% (n = 24,000);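 active means side scatter shift above 30%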;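 further: androgen-responsive LNCaP prostate cancer cells in charcoal-stripped serum medium; percent of cells past a gate set so DMSO wells show 10% shift; higher shift means more granular cells and more differentiation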
FPR binder: human FPR ligand, with FPRL1 counter-screen; P21462; FPR-expressing cells, fluorescent ligand binding, flow cytometry; inhibition, % (no concentration beside the values); actives 0.74% (n = 24,000); AID 440;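 further: 0% = buffer wells and 100% = receptor blocker peptide wells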
VLA-4 allo ag: allosterically activates the human VLA-4 integrin; Jurkat cells, LDV-FITC binding, flow cytometry; 24,000 tested, under 10 active; AID 528; P13612; activation, % at 10 µM (by protocol);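 active means fluorescent ligand binding to cells raised by more than 40% of the manganese-induced maximum; inconclusive means compound's own fluorescence above 85% of the ligand control signal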;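 further: 0% = ligand binding without compound and 100% = manganese-stimulated maximal binding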
Jurkat autofluor: compound fluoresces in Jurkat cells, VLA-4 screen interference; compound autofluorescence, flow cytometry; hits give high values; 1 = vehicle-only cell background; fluorescence ratio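 (tested at 10 µM compound in the well)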; actives 0.61% (n = 24,000);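 active means fluorescence ratio above 2.44, which is 1 plus 3 SD of all ratios; inconclusive means signal too bright to measure linearly, ratio around 10 or more; inactive means fluorescence ratio below 2.44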;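 further: green fluorescence of cells measured with 488 nm excitation and 530 nm emission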
Numbers without * were called inactive; ? = inconclusive; nt = no result shown. This is a sample that favours compounds with a hit; in the whole collection about 1.9% have one here. Unless noted, no stated cut-off is given here; in the data, active means inhibition above about 30%; inconclusive means no clear call, values can overlap the other calls; inactive means below that.

SMILES	FPRL1 ligand	VLA-4 antagonist	Prostate diff	FPR binder	VLA-4 allo ag	Jurkat autofluor
CCOc1ccccc1NC(=O)C1=C(C)NC(=O)NC1c1cccc(OC)c1OC (centres undefined)	10	0	7	-5	11	1
COc1ccc(-c2nc(C#N)c(NCCCN3CCOCC3)o2)cc1	3	?	5	2	?	0.9
Cc1[nH]n2c(=O)cc(-c3ccc([N+](=O)[O-])cc3)nc2c1-c1ccccc1	47*	nt	nt	70*	nt	nt
COc1ccc2c(c1)CCc1c(C(=O)Nc3cc(C)n(Cc4ccc(Cl)cc4)n3)noc1-2	2	-5	62*	1	2	0.94
CCOc1ccc(/C(O)=C2/C(=O)C(=O)N(CC3CCCO3)C2c2ccco2)cc1 (centres undefined)	26	nt	nt	48*	nt	nt
COc1cccc2sc(Nc3nnc(-c4ccccc4Cl)o3)nc12	nt	73*	nt	nt	7	1
COc1ccc(NC(=O)CSc2nccn2-c2ccccc2)c(OC)c1	-3	-13	1	5	4	0.91
O=C(NCC(c1cccnc1)N1CCN(c2ccccc2F)CC1)c1cccc(Cl)c1 (centres undefined)	-2	15	1	-2	-11	1.1
C=C(C)C1Cc2c(C)nn(-c3nc(C)cc(C)n3)c2C1 (centres undefined)	-4	54*	10	-6	-20	1
CC1CC(C)CN(CCCNC(=O)C2CCCN(c3nnc(N4CCCC4=O)s3)C2)C1 (centres undefined)	4	12	12	6	-2	1.1
CCOc1cc2[nH]c(=O)n(CC3CCC(C(=O)NCCC(C)C)CC3)c(=O)c2cc1OCC (centres undefined)	-4	60*	16	0	-26	1.1
Cn1c(=O)c2sccc2n2c(CCCC(=O)NCc3ccc4c(c3)OCO4)nnc12	1	-11	3	-2	2	0.94
C=CCN(c1ccccc1)S(=O)(=O)c1ccc2c(c1)oc(=O)n2C	-14	?	10	-9	?	2.5*
COc1cc(-n2nc(C)c3c2OC(N)=C(C#N)C3c2ccccc2)c(Cl)c(Br)c1O (centres undefined)	-2	?	6	36*	?	3*
COC(=O)c1ccc2c(c1)NC(=O)C(N1CCCC1)S2 (centres undefined)	-12	?	2	-17	?	5*
COc1ccc(C2C3=C(CCCC3=O)Nc3nc(C(F)(F)F)nn32)c(OC)c1OC (centres undefined)	2	-11	13	-3	6	1.1
COc1cc2c(cc1OC)C(C)N(C(=O)c1cc3n(n1)C(C(F)(F)F)CC(c1ccco1)N3)CC2 (centres undefined)	-5	12	2	-6	-14	1
CC(C)Cc1nc2oc3c(N4CCN(CCO)CC4)ncnc3c2c2c1CCCC2	0	-16	32*	2	9	0.95
C=CCn1nnc2sc3c(c2c1=O)CCC(C)C3 (centres undefined)	4	-5	2	-2	-4	1
COCCCN1C(=O)C(O)=C(C(=O)c2ccco2)C1c1cccc(Br)c1 (centres undefined)	-7	nt	nt	70*	nt	nt
N#Cc1c(C(F)(F)F)cc(-c2ccccc2)nc1SCc1nc(N)nc(N2CCOCC2)n1	47*	?	13	?	?	8.7*
COC(=O)c1ccc2c(=O)n(Cc3ccco3)c(SCC(=O)Nc3ccc(C)c(Cl)c3)nc2c1	2	-5	34*	1	1	1
c1ccc2c(c1)nc(NCC1CCCO1)c1nnnn12 (centres undefined)	-12	?	14	-22	?	5*
O=C(Nn1nnnc1Nc1ccccc1)C12CC3CC(CC(C3)C1)C2	-2	12	6	1	0	1.1
CCCOc1ccc(C(CC(=O)O)NC(=O)C23CC4CC(CC(C4)C2)C3)cc1 (centres undefined)	nt	113*	nt	nt	-26	1.1
Cc1c(/C(O)=C2/C(=O)C(=O)N(CCCN3CCOCC3)C2c2ccncc2)cnn1-c1ccccc1 (centres undefined)	0	nt	nt	5	nt	nt
COc1ccc(Cn2c(C)nc3c(c2=O)c2nc4ccccc4nc2n3Cc2ccco2)cc1	-5	-16	58*	0	6	1.2
CCN(CC)CCn1c(=N)n(CCO)c2ccccc21	-5	-1	2	2	-8	1.1
Cc1ccc(S(=O)(=O)Nc2nc3ccccc3nc2NCc2ccco2)cc1	2	?	9	-3	?	4.8*
